Measurements reported in paper PMC12136788.
Positions count from the first letter of the chain named. Whole data set: some 5,800 sequences, median “enrichment r” near 0.68, cut for the highest 2% near 11. For the sample, the highest values were picked, then their nearest neighbours and some sequences at random.

T1: UNK ZnF1-6 (called full-length) (human, UniProt Q9C0B0 30-357)
T1 sequence: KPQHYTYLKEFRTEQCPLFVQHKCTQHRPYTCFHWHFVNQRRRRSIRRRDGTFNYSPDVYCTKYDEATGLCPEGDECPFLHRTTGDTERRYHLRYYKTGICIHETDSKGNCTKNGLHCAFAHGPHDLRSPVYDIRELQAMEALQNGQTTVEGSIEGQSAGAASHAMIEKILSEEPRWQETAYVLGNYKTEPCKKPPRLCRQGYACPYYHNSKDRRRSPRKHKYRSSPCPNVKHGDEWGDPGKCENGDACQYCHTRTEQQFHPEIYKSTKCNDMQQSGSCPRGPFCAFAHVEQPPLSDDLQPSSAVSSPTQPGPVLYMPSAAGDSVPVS

B1: chr19:44386474:44388102:-|CDS|ENSG00000267508|control|control|control (ssRNA)
RNA: GGGAGUUCUACAGUCCGACGAUCGGCAUGUGGUAAGGGCUUCAGUCGUAAUUCAUACCUCCUUGCCCAUCAGAGAGUGCAUAUAGAUGAGACACAGUACACACACUGUGAGCGUGGAAAGGACCUUCUGACUCAUCAAAGACUCAACAGAGGAUUGAGCAUCA
B2: ENSG00000198589:be:win_1001|CDS|ENSG00000198589|bound_else_gene|NA|bound_elsewhere_windowed (ssRNA)
RNA: GGGAGUUCUACAGUCCGACGAUCUCAACACUAGCGAUACCUUUGACAAAUGUUUCCUGGGCUCAUCAGAAACAGCAGAUGCUAAUAGAGUAUUCUGUGGUCAGAUGACUGCAGUUUACCUUUUCAGUGAAGCUCUAAAUGCAGCAACAGAGGAUUGAGCAUCA
B3: chr1:114568131:114568247:-|CDS|ENSG00000116752|unk|total|mutant (ssRNA)
RNA: GGGAGUUCUACAGUCCGACGAUCUUCCCGUUGGGUAUCCCUGGUCAGUAAGAAUUAUGAGAUUGAACGGACUAUUGUUCAGCCCGAAAAUGAAAUCUAUCAAAUUAAGCAGCAACAUGGAGAGGCAAACAAAGAAAACAUCCGCAACAGAGGAUUGAGCAUCA
B4: chr11:85659139:85659240:-|3pUTR|ENSG00000137504|msi1|FALSE|unique (ssRNA)
RNA: GGGAGUUCUACAGUCCGACGAUCGUCUGAUUUAGUAAAAUUUUAAAGCUAAAUAAUCUGAUGACUCUUGAAAGUUUAAUUGGUAGUAUGACAUUUAUGUUUUUUUCCCCCAGACUCACAGCCAAUACAAAGUUUUGAGACUCCCAACAGAGGAUUGAGCAUCA
B5: ENSG00000124766:be:win_2851|3pUTR|ENSG00000124766|bound_else_gene|NA|bound_elsewhere_windowed (ssRNA)
RNA: GGGAGUUCUACAGUCCGACGAUCUAAUCAGAUGCCAUUUUAUAUGUGGACGUAUUUAUACUGGCCAAACAUAUUUUUUCUUUUGUCCCUUUUUUUCUUUCCUUUCUUUUUACUUCCUUUAUUUCUUUAUUCCUUCCUUUUCCUCAACAGAGGAUUGAGCAUCA
B6: chr2:27041412:27041530:+|3pUTR|ENSG00000119777|msi1_unk|FALSE|overlapping (ssRNA)
RNA: GGGAGUUCUACAGUCCGACGAUCACUUCAAAAUGCCCAGCCUGCCCCAAAUGCCUCUAAGCCCCUCCCUGUCCCCUCCCUUGUAGUCCUACUUCUUCCAACUUUCCAUUCCCCAUCAUGCUGGGGGUCUUGGUCACAAGGCUCCAACAGAGGAUUGAGCAUCA
B7: chr7:158693335:158693439:-|CDS|ENSG00000146918|unk|total|mutant (ssRNA)
RNA: GGGAGUUCUACAGUCCGACGAUCAAGGAAACAGAAAGAAGAAUUAUGGCAAAGGCUGAAGAAUUUAUUGACAGAUGUGUUGUCCGAAAGCCCAGUGGAUGGGUGGCAGGCCGUGGAAGCCCAGGGUGAAGACAAUAUGGAAACCAACAGAGGAUUGAGCAUCA
B8: chr19:38730201:38730298:+|3pUTR|ENSG00000130402|msi1_unk|FALSE|overlapping (ssRNA)
RNA: GGGAGUUCUACAGUCCGACGAUCCAGAGAAUUACUAUUUACUUUAUUAACUUACGGAUUUAUUAUAUAAAUAUAUAUUCACCUAGCAACAUAUCUCUGCCGUCUCUCCUGCUCUCAUAAUGAAGACAUAGCCGAUUCUCUGCCCAACAGAGGAUUGAGCAUCA
B9: chr3:58425360:58425463:+|3pUTR|ENSG00000168297|unk|FALSE|unique (ssRNA)
RNA: GGGAGUUCUACAGUCCGACGAUCAGACAGCUCCUAGAAACAUUCCUCUUACAGUUCAUUUCUCUAAAGCAUUUUCUGAUUCUUAGAUAACUCCAAUUUUUGCUACCUUUAUCUUAGACAUUAACACUAUAGCCCAAAGCAUAGCAACAGAGGAUUGAGCAUCA
B10: chr2:165880514:165880799:-|CDS|ENSG00000123607|control|control|control (ssRNA)
RNA: GGGAGUUCUACAGUCCGACGAUCGAUGGCAUGGAAAUAUAGCAAUCGGACAAAUCCGGCAGUAGGUGAGUUUGGCAAUCACCUAGAUUUUUCACAGAAAAAUUAUGUUGUAUUUAUUAAUUUUCAUUUAAAUGCAUUUGAUUUCAACAGAGGAUUGAGCAUCA
B11: chr7:158734047:158734148:-|3pUTR|ENSG00000117868|msi1_unk|FALSE|overlapping (ssRNA)
RNA: GGGAGUUCUACAGUCCGACGAUCCUACCCGGAACACACCCUCUCACAGACGUACCAAUGUUAUUUUUAUAAUUUCAUGGAUUUAGUUAUACAUACCUUAAUAGUUUUAUAAAAUUGUUGACAUUUCAGGCAAAUUUGGCCAAUCAACAGAGGAUUGAGCAUCA
B12: chr12:107752058:107752159:-|CDS|ENSG00000110851|unk|FALSE|unique (ssRNA)
RNA: GGGAGUUCUACAGUCCGACGAUCUAACUCUAUAAAUGUUGAUGGUAAUACAGCAUUAUCUAUCACCAAUAACCCUUCAGCACUAGAUCCCUAUCAGUCCAAUGGAAAUGUUGGAUUAGAACCAGGCAUUGUUUCAAUAGACUCCAACAGAGGAUUGAGCAUCA
B13: ENSG00000136451:be:win_1351|CDS|ENSG00000136451|bound_else_gene|NA|bound_elsewhere_windowed (ssRNA)
RNA: GGGAGUUCUACAGUCCGACGAUCCCAUUAUCCAUGACCUCUCCUUUAACACUCACUACCCCAGUCAACCUCCCCACCCCCGUCACUGCCCCAGUGAAUAUAGCACACCCUGUCACCAUCACAUCUCCAAUGAAUCUACCCACACAACAGAGGAUUGAGCAUCA
B14: chr14:75059847:75060235:-|three_prime_utr|ENSG00000119640|control|control|control (ssRNA)
RNA: GGGAGUUCUACAGUCCGACGAUCAACCACAUUAAAAAAAUAAAAAGGAUAACUGGAAAAUCCCAAAAUAUUUGGAAACCAUAUAGCACACUUACUUCUAAAAUUGUGGUAGAAUACAUAUAACAUAGAAAUUAUUGUUCUAACCAACAGAGGAUUGAGCAUCA
B15: chr1:93180074:93180188:-|CDS|ENSG00000117500|unk|total|mutant (ssRNA)
RNA: GGGAGUUCUACAGUCCGACGAUCCUGGCCGCUCUGCCUCCGGUGCUGCUGCCUGGGGCGGCCGGCUUCACACCUUCCCUCGACCGCGACUUCACCUUUACCCUUCCCGCCGGCCAGAAGGAGUGCUUCUACCAGCCCAUGCCCCAACAGAGGAUUGAGCAUCA
B16: chr11:11963431:11963477:-|3pUTR|ENSG00000050165|msi1_unk|FALSE|overlapping (ssRNA)
RNA: GGGAGUUCUACAGUCCGACGAUCUUGACACUGUCCCUCUUUGGCAGUUGCAUUAGUAACUUUGAAAGGUAUAUGACUGAGCGUAGCAUACAGGUUAACCUGCAGAAACAGUACUUAGGUAAUUGUAGGGCGAGGAUUAUAAAUCAACAGAGGAUUGAGCAUCA
B17: chr11:130144177:130144243:+|3pUTR|ENSG00000084234|msi1_unk|total|mutant (ssRNA)
RNA: GGGAGUUCUACAGUCCGACGAUCAUGAGGGUGUCCGCUGCUGCUUUCCUUCGGAAUCCAGUGCUUCCACAGAGAUCCGCCUGCCGCUUAUAUUUGACAUUCUUCACUGUCUGUUGUUUACCUACCGCCGCUUUUUACCGUUCACAACAGAGGAUUGAGCAUCA
B18: chr8:47773456:47773635:-|3pUTR|ENSG00000253729|msi1_unk|FALSE|overlapping (ssRNA)
RNA: GGGAGUUCUACAGUCCGACGAUCGUUUUUUCCUUUCAUUUUAUUCUCUUCUAGUUUUGACAUUUUAUGAUAGAUUUGCUCUCUAGAAGGAAACGUCUUUAUUUAGGAGGGCAAAAAUUUUGGUCAUAGCAUUCACUUUUGCUACAACAGAGGAUUGAGCAUCA
B19: chr1:965281:965395:+|3pUTR|ENSG00000187961|unk|total|mutant (ssRNA)
RNA: GGGAGUUCUACAGUCCGACGAUCCCAUCCGUUCACGUCUCUGCAUCCAUUCCUUCAUGUCUUUAUUCCGUUGUUUAUUUAUUCCGUUAUUUAUCUUAUUUAUUGAGGGGUGAGGAGUGCCACGGCUGCCCGUUUACACCUUUACAACAGAGGAUUGAGCAUCA
B20: ENSG00000124766:be:win_3001|3pUTR|ENSG00000124766|bound_else_gene|NA|bound_elsewhere_windowed (ssRNA)
RNA: GGGAGUUCUACAGUCCGACGAUCUUUUUUUGGUAGUUGUUGUUACCCACGCCAUUUUACGUCUCCUUCACUGAAGGGCUAGAGUUUUAACUUUUAAUUUUUUAUAUUUAAAUGUAGACUUUUGACACUUUUAAAAAACAAAAACAACAGAGGAUUGAGCAUCA
B21: chr1:965281:965395:+|3pUTR|ENSG00000187961|unk|FALSE|unique (ssRNA)
RNA: B19 RNA with C67U, C68A, C83U, C84A
B22: ENSG00000124766:be:win_2951|3pUTR|ENSG00000124766|bound_else_gene|NA|bound_elsewhere_windowed (ssRNA)
RNA: GGGAGUUCUACAGUCCGACGAUCCUUUAUUCCUUCCUUUUCCUUUUUUUCUUUUUUUUUUCUUUUUUUUUUUUUUUUUUUGGUAGUUGUUGUUACCCACGCCAUUUUACGUCUCCUUCACUGAAGGGCUAGAGUUUUAACUUUCAACAGAGGAUUGAGCAUCA

These binders were tested against T1, UNK ZnF1-6 (called full-length) (assay: nsRBNS (natural sequence RNA bind-n-seq); RBNS binding buffer (assumed for nsRBNS): 25 mM Tris pH 7.5, 150 mM KCl, 3 mM MgCl2, 0.01% Triton X-100, 500 ug/ml BSA, 20 U/ml SUPERase-In, 4 C; UNK is unkempt and MSI1 is Musashi-1; names of the RNAs are library labels; protein concentration not given here; high values mean tight binding).

Row | Binder | binding signal [enrichment R]
1 | B1 | 0.503
2 | B2 | 0.527
3 | B3 | 0.717
4 | B4 | 1.52
5 | B5 | 8
6 | B6 | 1.6
7 | B7 | 1
8 | B8 | 20.4
9 | B9 | 3.62
10 | B10 | 0.541
11 | B11 | 33.1
12 | B12 | 0.391
13 | B13 | 1.83
14 | B14 | 2.02
15 | B15 | 0.868
16 | B16 | 0.884
17 | B17 | 0.644
18 | B18 | 5.42
19 | B19 | 5.63
20 | B20 | 4.11
21 | B21 | 199
22 | B22 | 35.6
